Screening data from PubChem BioAssay.
IL1B secr inh: inflammasome signaling inhibition, IL-1 beta readout | actives 4.7% (n = 360,000) | AID 743279 | activity change, % at 57.5 µM | THP-1 LPS/ATP IL-1B secretion, AlphaLISA, 16 h; hits give low values; in the data active = activity change below about -50%; inconclusive = mostly about -30% to -49%; also: % is scaled to controls: 0 for no effect and ±100 for the full control effect
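THP-1 cells pretreated 1 hr with compounds (up to 57.5 uM final), then stimulated with LPS (250 ng/mL final) plus ATP (1.25 mM final); secreted IL-1B measured by AlphaLISA after 16 hr, decreased signal indicating inhibition.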
MCF10A rereplic: induces DNA re-replication in MCF 10a normal breast cells. Potency, µM (titrated, usually from 46.1 µM), for the others: at the top dose activity, positive = re-replication, actives largely listed as activators. MCF 10A DNA re-replication, Hoechst nuclear intensity, 48 h. AID 624296. actives 2.9% (n = 350,000); also: potency is read from the fitted curve at half-maximal effect; % of control where 0% means no effect; nearly all actives have a fitted effect of over 50% in size
ATXN2 expr inh: inhibitors of ATXN2 expression | Potency, µM (highest dose often 57 µM), without a hit: at the top dose activity change, negative = inhibition, most hits filed as inhibitors | actives 0.72% (n = 360,000) | HEK-293 ATXN2-luciferase reporter, luminescence, 24 h; also: potency is read from the fitted curve at half-maximal effect; % is scaled to controls: 0 for no effect and ±100 for the full control effect; nearly all actives have a fitted effect of over 55% in size
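qHTS (up to 57 uM final) was run with 24 h compound exposure of reporter cells at 37 °C. Each well was multiplexed: SteadyGlo luminescence measured ATXN2-luciferase expression after a fluorogenic Gly-Phe-AFC viability readout (25 uM final).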
SW480 rereplic: induces DNA re-replication in SW480 colon adenocarcinoma cells. SW480 DNA re-replication, Hoechst DNA content imaging, 48 h. Potency, µM (highest dose often 46.1 µM), for inactives: at the highest dose re-replication activation, usual class: activators. actives 1.8% (n = 340,000); also: potency is read from the fitted curve at half-maximal effect; % of control where 0% means no effect; nearly all actives have a fitted effect of over 55% in size
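Quantitative HTS format with DMSO vehicle controls; 48 hr drug incubation at 37 C, then 40 min Hoechst staining and scanning imager measurement at 405 nm excitation.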
S2 tox: viability counter-screen for ATXN expression inhibitors | S2 cells (HEK-293 line with an ATXN2-luciferase reporter) viability, CellTiter-Fluor protease fluorescence, 24 h | Potency, µM (top dose mostly 56.7 µM), usual class: cytotoxic | actives 0.49% (n = 400,000); also: potency is read from the fitted curve at half-maximal effect; nearly all actives have a fitted effect of over 40% in size
PINK1 modulator: modulators of PINK1 expression | PINK1 immunofluorescence, high-content cytometry, 24 h | Potency, µM (series often up to 76.6 µM), for inactives: at the highest dose activation (PINK1 increase), usual class: activators | actives 0.2% (n = 410,000); active = well fitted activation curve with a large enough effect; inconclusive = small, poorly fitted or top-dose-only effect; cell line not stated here; also: potency is read from the fitted curve at half-maximal effect; % of control where 0% means no effect; nearly all actives have a fitted effect of over 65% in size
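Cells are seeded, rested 12 hours, then given compound at five concentrations or DMSO for 24 hours. After fixation, blocking and antibody staining, PINK1 amount and mitochondrial localization are scored; CCCP serves as control.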
* = called active by the depositor; i = inactive; ? = inconclusive; . = no result shown; [ ] = dose if it differs, or a comment. Sampled rows, rich in hits. Any-hit rate of the full collection: about 7.1%. Unless noted, calls follow the shape of the dose curve; as a rule, active = well fitted curve in the direction sought with a large enough effect; inconclusive = small, poorly fitted or top-dose-only effect, or another doubt; inactive = no such curve, though single readings can be large; an effect the other way counts as inactive or inconclusive.

SMILES	IL1B secr inh	MCF10A rereplic	ATXN2 expr inh	SW480 rereplic	S2 tox	PINK1 modulator
Cc1ccc(OCC(=O)Nc2ccc3c(c2)nc2n3CCOC2)cc1	-7	6%	0%	-11%	i	3%
COc1cccc(N2C(=O)C(CC(=O)Nc3ccc(Cl)cc3)N(Cc3ccc4c(c3)OCO4)C2=O)c1 (centres undefined)	.	.	-31%	.	?	0%
COc1ccc(OC)c(Nc2ncnc3c2cnn3-c2cccc(C)c2)c1	6	?	4%	7.3µM*	i	11%[38.3 µM]
CC(=NNC(=S)N1CC2CCC(CC2)C1)c1cnccn1	-107*	?	?	?	?	0%
Cc1ccc2c(c1)c1c(n2CC(O)CNC2CCCCC2)CCCC1 (centres undefined)	-112*	?	?	3%	?	-1%
COC(=O)[C@@]12OC[C@]34[C@H]([C@@H](O)[C@@H]1O)[C@@]1(C)C(=O)C(O[C@@H]5OC(CO)[C@@H](O)[C@@H](O)[C@@H]5O)=C[C@@H](C)[C@@H]1C[C@H]3OC(=O)[C@H](OC(=O)/C=C(\C)C(C)(C)OC(C)=O)[C@@H]24 (some centres undefined)	-56*	23%	?	-6%	?	-1%
COC(=O)c1ccccc1-c1c2ccc(=N)cc-2oc2cc(N)ccc12	-92*	-26%	?	11%	.	40µM*
CC1CCCC(NCC(O)COC(c2ccc(F)cc2)c2ccc(F)cc2)C1C (centres undefined)	-115*	?	?	0%	?	-2%
O=C1CC(c2ccco2)CC2=C1C(c1ccncc1)n1nc(C(F)(F)F)nc1N2 (centres undefined)	.	.	.	.	.	0%
CN(C)C(CNC(C(=O)Nc1ccc(F)cc1)c1ccccc1)c1ccccc1 (centres undefined)	-80*	9%	-5%	-10%	i	1%
CCOc1cc(N2CCOCC2)c(OCC)cc1NC(=O)COC(=O)CCOc1ccc(C)cc1	-2	-6%	7%	0%	i	-3%
C/C(=C1/C=Nc2ccccc21)c1ccc(N(C)C)cc1	.	.	.	.	.	1%
O=C(Nc1ccccc1)c1cccc(S(=O)(=O)NCc2ccco2)c1	-4	5%	-4%	-3%	i	-1%
CSc1ccc(/C=C/C(=O)c2c(O)cc(C)oc2=O)cc1	-20	?	44%	18µM*	i	-1%
O=C(CN1C(=O)COc2ccc(S(=O)(=O)N3CCCCCC3)cc21)N1CCN(c2ccc(Cl)cc2)CC1	.	.	-25%	.	?	0%
O=C(c1cc(C2CC2)nn1-c1ccccc1)N1CCN(c2ccccc2O)CC1	?	11%	-13%	0%	i	-1%
CCOC(=O)Cc1csc(NC(=O)CCc2ccccc2)n1	42	-6%	-7%	-4%	i	2%
CC(C)(C)c1ccc(C(=O)NCCOc2ccccc2)cc1	-17	-1%	?	3%	i	2%
Cc1nc2ccn(Cc3cccnc3)c(=O)c2cc1C(=O)N1CCN(c2ccc(F)cc2)CC1	.	.	0%	.	i	1%
O=C(CSc1ncc(-c2ccccc2)[nH]1)Nc1ccc(Cl)cc1	.	.	-13%	.	i	2%
CCOC(=O)C1C(C(=O)OC)=C(C(=O)OC)c2ccccc2N1S(=O)(=O)C(F)(F)F (centres undefined)	33	-12%	1%	8%	i	-1%
CCOc1ccc(/C=C/C(=O)OCC(=O)NCCc2ccc(OCC)c(OCC)c2)cc1OC	-3	0%	1%	-2%	i	5%
O=C1Nc2ccccc2C1(c1ccc(O)cc1)c1ccc(O)cc1	.	.	18%	.	i	.
O=C(CCc1ccc(O)cc1)c1c(O)cc(O)cc1O[C@@H]1O[C@H](CO)[C@H](O)[C@H](O)[C@H]1O	.	.	-3%	.	.	.
O=C(CCCOc1ccccc1)N1CCc2ccccc2C1	-3	-3%	26%	-11%	i	1%
SMILES	IL1B secr inh	MCF10A rereplic	ATXN2 expr inh	SW480 rereplic	S2 tox	PINK1 modulator
OC[C@H](S)CS	.	9.4µM*	.	17%	.	6%
CCCC(=O)O[C@]1(C(=O)COC(=O)CC)CC[C@H]2[C@@H]3CCC4=CC(=O)CC[C@]4(C)[C@H]3[C@@H](O)C[C@@]21C	.	.	5%[25.6 µM]	.	i	.
CCN1C(=O)C(CC(=O)Nc2ccc(F)cc2)N(Cc2ccc3c(c2)OCO3)C1=S (centres undefined)	-60*	7%	-4%	1%	i	?
COC(=O)N/N=C\c1cc(Br)ccc1OCc1ccccc1	-73*	11%	24%	?	i	0%
O=C(OCc1ccccc1)N(CCCCN(CCCNCc1ccccc1)C(=O)OCc1ccccc1)CCCNCc1ccccc1	-17	5.8µM*	?	?	?	-2%
C/C(=N/NC(=O)c1cccs1)c1ccc(NC(=O)COc2ccc(Cl)cc2Cl)cc1	-11	6.5µM*	13µM*	9.2µM*	11µM*	3%
Cc1ccccc1NC(=S)NC1CCN(Cc2ccccc2)CC1	-1	0%	-10%	0%	?	0%
Cc1ccc2c(c1)C(=O)C(=O)N2CCOc1ccccc1	-2	19%	18%	4.1µM*	?	0%
COc1ccc(C(=O)c2c(N)c(-c3nc(-c4ccccc4)cs3)c3ccccn23)cc1	.	.	6%	.	i	2%
COC(=O)Nc1ccc2c(c1)N(C(=O)CCN(C)C)c1ccccc1CC2	-57*	0%	-1%	14%	i	1%
O=C(Nc1nccs1)c1ccc(COc2ccc(F)cc2)o1	-10	2.9µM*	0%	-6%	i	28%[38.3 µM]
CN(C)CCCN(C(=O)CCS(=O)(=O)c1ccccc1)c1nc2cc3c(cc2s1)OCO3	-107*	5.2µM*	?	?	?	-1%
Cc1cc(O)c2c(c1)CC1C3CCC4CC(=O)CCC4(C)C3CC(=O)C21C (centres undefined)	35	16µM*	-33%	?	i	-1%
CCC(C(=O)Nc1ccc(C(C)C)cc1)n1nc(C)n2c(cc3cc(C)ccc32)c1=O (centres undefined)	.	.	6%	.	?	0%
Cc1ccc(C(=O)NCCSCc2ccc(Cl)cc2Cl)cc1[N+](=O)[O-]	-58*	?	-15%	4%	?	3%
Cc1nn(CC(=O)NCc2ccc(OC(C)C)cc2)c(=O)c2c(C)n(-c3ccc(Cl)cc3)nc12	.	.	.	.	.	0%
C(=N\NC1=Nc2cccc3cccc1c23)/c1ccccn1	111	?	.	14%	?	?
